One experiment has as its system CRL-7250. As to the kind of experiment: Cytotoxic Profiling of Annotated Libraries Using Quantitative High-Throughput Screening (AID 1296008). Particulars: Five cell lines viability, CellTiter-Glo ATP luminescence, 48-72 h; max response: hits give low values. The method, boiled down:
(§1)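 Cytotoxicity was measured as CellTiter-Glo ATP luminescence, read after 10 min at room temperature. Compound treatment of the cells lasted 48 or 72 hr at 37 degrees Celsius in a qHTS format.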

In another experiment the test system is HEK293. Described as above. To be noted: Five cell lines viability, CellTiter-Glo ATP luminescence, 48-72 h; max response: hits give low values. The method, boiled down: as §1
In experiment [1] the test system is HaCat. The experiment is described as above. Particulars: Five cell lines viability, CellTiter-Glo ATP luminescence, 48-72 h; max response: hits give low values. The method, boiled down:
as §1

The subject of the next experiment is KB-3-1. Described as above. Particulars: Five cell lines viability, CellTiter-Glo ATP luminescence, 48-72 h; max response: hits give low values. The method, boiled down:
as §1

Another experiment concerns NIH3T3. The experiment is described as above. To be noted: Five cell lines viability, CellTiter-Glo ATP luminescence, 48-72 h; max response: hits give low values. The method in brief: as §1
Experiment [2] has as its system HACAT. As to the kind of experiment: qHTS assay to identify novel small-molecules to repurpose for Merkel cell carcinoma treatment (AID 1296009). To be noted: MCC and control cell lines, CellTiter-Glo viability, 72 h; at 44.8 µM (top of the series) unless noted. The method, boiled down:
(§2)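 72 hr, 37 degree celsius; NPC 8-pt / MIPE 11-pt dose response; compound pinned in DMSO; CellTiter-Glo, 10 min RT, luminescence; normalized to no-cell and DMSO controls.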

The subject of the next experiment is MCC-13. Described as above. Particulars: MCC and control cell lines, CellTiter-Glo viability, 72 h; series mostly up to 46 µM. The method, boiled down:
as §2

Another experiment has as its system MCC-26. The experiment is described as above. To be noted: MCC and control cell lines, CellTiter-Glo viability, 72 h; series mostly up to 46 µM. The method in brief:
as §2

The subject of the next experiment is HEK293T. The description is as above. Particulars: MCC and control cell lines, CellTiter-Glo viability, 72 h; at 44.8 µM (top of the series) unless noted. The method in brief:
as §2

The structures appear in SMILES notation. “And” between values parts separate entries of the source, which are not always exact repeats. Equal values may be shown once. Records with an inconclusive call do not appear. Unmarked numbers belong to inactive results. The source made the active and inactive calls. Calls follow the shape of the dose curve; as a rule, active = well fitted inhibition curve with a large enough effect; inconclusive = small, poorly fitted or top-dose-only effect; inactive = flat fitted curve, though single readings scatter.
% is scaled to controls: 0 for no effect and ±100 for the full control effect; potency is read from the fitted curve at half-maximal effect.
Also: nearly all actives have a fitted effect of over 60% in size.

`CN1[C@H]2CC[C@H]1CC(OC(=O)c1c[nH]c3ccccc13)C2` (stereo partly drawn): the max response in the experiment on CRL-7250 is -1.18%; with HEK293, -1.65%; with KB-3-1, 6.19%. Also, the call with HaCat [1], with NIH3T3 and with HACAT [2] was inactive. Further, the Potency entry with MCC-13 and with MCC-26 was “inactive” each time.

As for `CO[C@H]1C=CO[C@@]2(C)Oc3c(C)c(O)c4c(O)c(c(C=NN5CCN(C)CC5)c(O)c4c3C2=O)NC(=O)C(C)=CC=C[C@H](C)[C@H](O)[C@@H](C)[C@@H](O)[C@@H](C)[C@H](OC(C)=O)[C@H]1C`, the max response was -4.52% in the experiment on CRL-7250, 3.97% in the experiment with HEK293, 0.835% in the experiment with KB-3-1 and -3.12% in the experiment with NIH3T3. The call in the experiment on HaCat [1] was inactive. Moreover, the outcome with HACAT [2] is “inactive [at 9.27 µM]”. Moreover, the values for the activity change, negative = cytotoxicity with MCC-13 and with MCC-26 were -0.156% [at 9.22 µM] and -1.4% [at 9.22 µM], respectively.

Take `CC(C)(CO)[C@@H](O)C(=O)NCCC(=O)O`: the max response with CRL-7250 was 0.71%; with KB-3-1, 1.6% and 8.68%; in the experiment on NIH3T3 it was -2.4%. Also, the call in the experiment on HEK293, with HaCat [1], in the experiment with HACAT [2] and in the experiment with HEK293T was inactive. Besides, the Potency entry in the experiment on MCC-13 and with MCC-26 was “inactive” in each case.

For `CCC[C@@H](NC(=O)[C@@H]1[C@H]2CCC[C@@H]2CN1C(=O)[C@@H](NC(=O)[C@@H](NC(=O)c1cnccn1)C1CCCCC1)C(C)(C)C)C(=O)C(=O)NC1CC1`, the call with CRL-7250, in the experiment with HaCat [1], in the experiment on KB-3-1, with NIH3T3 and in the experiment with HACAT [2] was inactive. Moreover, the max response in the experiment on HEK293 is -0.244%. Besides, the Potency entry with MCC-13 and in the experiment on MCC-26 was “inactive” each time.

As for `C[C@@H](O)[C@H]1C(=O)N2C(C(=O)OCOC(=O)C(C)(C)C)=C(SC3CN(C4=NCCS4)C3)[C@H](C)[C@H]12`, the max response is 0.148% with CRL-7250 and 8.8% in the experiment with KB-3-1. Further, the molecule was classed as inactive in the experiment on HEK293, with HaCat [1], in the experiment with NIH3T3, with HACAT [2] and in the experiment on HEK293T. Moreover, the Potency result in the experiment with MCC-13 and in the experiment with MCC-26 was “inactive” in each case.

Consider `CCOC(=O)[C@H](CCc1ccccc1)N[C@@H](C)C(=O)N1CCCC1C(=O)O` (stereo partly drawn), for which the max response in the experiment on CRL-7250 was 3.69%; in the experiment with KB-3-1 it was 2.47%. The outcome with HEK293, in the experiment with HaCat [1], in the experiment with NIH3T3, in the experiment on HACAT [2] and in the experiment with HEK293T was inactive. Further, the Potency result with MCC-13 and with MCC-26 was “inactive” each time.

As to `O=c1cc(-c2ccc(O)c(O)c2)oc2cc(O)cc(O)c12`, the max response was 4.28% in the experiment with CRL-7250 and 3.33% in the experiment on NIH3T3. The result in the experiment with HEK293, in the experiment on HaCat [1], with KB-3-1, with HACAT [2] and in the experiment on HEK293T was inactive. Moreover, the Potency entry with MCC-13 and in the experiment on MCC-26 was “inactive” each time.

As for `CC[C@H](NC(=O)[C@H](C)NC)C(=O)N1C[C@@H](O)C[C@H]1Cc1c(-c2[nH]c3cc(F)ccc3c2C[C@H]2C[C@H](O)CN2C(=O)[C@H](CC)NC(=O)[C@H](C)NC)[nH]c2cc(F)ccc12`, the molecule was classed as inactive in the experiment with CRL-7250, in the experiment with HaCat [1], with KB-3-1, in the experiment on NIH3T3 and in the experiment on HACAT [2]. For the same molecule, in the experiment on HEK293, the max response was 1%. The Potency result in the experiment on MCC-13 and in the experiment with MCC-26 was “inactive” in each case.

With `Cc1cc(NC(=O)Nc2ccc(N(C)C)cc2)c2cc(F)cc(F)c2n1`, the molecule was classed as inactive in the experiment with CRL-7250, in the experiment on HaCat [1], in the experiment on KB-3-1, in the experiment on NIH3T3 and with HACAT [2]. Also, in the experiment on HEK293, the Potency was 14.8 µM (active). Also, the Potency entry in the experiment on MCC-13 and with MCC-26 was “inactive” each time.

In the case of `CC(C)[C@H](O)C(=O)N[C@@H](C)C(=O)N[C@@H]1C(=O)N(C)CCc2ccccc21`, the max response with CRL-7250 was -12.5%; in the experiment with HEK293, -11.6%; with HaCat [1] it was 1.12%; in the experiment with KB-3-1, -11.2%; in the experiment on NIH3T3, -3.15%. In addition, the Potency result with MCC-13 and with MCC-26 was “inactive” throughout.

As for `COc1cc(Cl)cn2c(-c3cccc(NC4CNC4)n3)cnc12`, the max response with CRL-7250 was -2.6%; in the experiment on HEK293, -13.3%; with HaCat [1], -3.22%; in the experiment on KB-3-1 it was -0.178%; in the experiment with NIH3T3, 4.3%. For the same molecule, the Potency entry with MCC-13 and with MCC-26 was “inactive” in each case.

Consider `COc1cc(F)c(C(C)C)cc1-c1ccc(C(F)(F)F)cc1CN1C(=O)O[C@H](c2cc(C(F)(F)F)cc(C(F)(F)F)c2)[C@@H]1C`, for which the molecule was called inactive in the experiment on CRL-7250. Besides, the max response is 0.948% in the experiment with HEK293, 0.17% with HaCat [1], -11.6% in the experiment with KB-3-1 and 0.998% with NIH3T3. For the same molecule, the Potency result with MCC-13 and in the experiment with MCC-26 was “inactive” each time.

As to `C[C@H]1COC2=C1C(=O)C(=O)c1c2ccc2c1CCCC2(C)C`, the max response in the experiment on CRL-7250 was -3.27%; in the experiment with HEK293 it was -0.441%; with HaCat [1], 3.37%; in the experiment on KB-3-1, -1.52%. For the same molecule, the molecule was classed as inactive with NIH3T3. The Potency result with MCC-13 and in the experiment with MCC-26 was “inactive” in each case.

As to `N#CC1(c2cccc(C(=O)Nc3cc(Oc4ccc5nc(NC(=O)C6CC6)sc5n4)ccc3F)c2Cl)CC1`, the Potency is 5.17 µM (active) in the experiment on CRL-7250; 13.2 µM (active) and 6.51 µM (active) with HEK293; 26.4 µM (active) and 20.6 µM (active) in the experiment with HaCat [1]; 3.32 µM (active) and 3.26 µM (active) in the experiment with NIH3T3; 16.6 µM (active) in the experiment on MCC-13; 11.8 µM (active) in the experiment with MCC-26. In the experiment on KB-3-1, the max response was -20.5% and -13.3%.

As for `CC(NCCc1ccc(O)cc1)C(O)c1ccc(O)cc1` (stereo not drawn), the max response was -0.502% with CRL-7250, 3.14% with HEK293, -0.381% in the experiment with HaCat [1] and -1.97% in the experiment with KB-3-1. Besides, the outcome in the experiment with NIH3T3 was inactive. Further, the Potency entry in the experiment on MCC-13 and in the experiment with MCC-26 was “inactive” each time.

For the molecule `Cc1nc(NC(=O)N2CCC[C@@H]2C(N)=O)sc1-c1csc(C(C)(C)C)n1`, the Potency in the experiment with CRL-7250 was 1.32 µM (active); with HEK293, 2.35 µM (active); in the experiment with HaCat [1] it was 1.87 µM (active); in the experiment on KB-3-1 it was 13.2 µM (active); in the experiment with NIH3T3, 4.69 µM (active). For the same molecule, in the experiment with MCC-13, the Potency result was “inactive”.

On to `Cc1c(C(=O)Nc2ccc(N3C[C@@H](C)O[C@@H](C)C3)nc2)cccc1-c1ccc(OC(F)(F)F)cc1`, for which the max response in the experiment on CRL-7250 is -6.66%; in the experiment with KB-3-1, -8.91%. For the same molecule, the results for the Potency with HEK293, in the experiment on HaCat [1] and with NIH3T3 were 5.26 µM (active), 9.35 µM (active) and 20.9 µM (active), respectively. In addition, the Potency result in the experiment on MCC-13 and in the experiment with MCC-26 was “inactive” each time.

On to `N#Cc1ccc(Oc2ccc3c(c2)COB3O)cc1`, for which, in the experiment on CRL-7250, the outcome was inactive. Also, the max response was -0.565% with HEK293; -2.09% and 3.76% in the experiment with HaCat [1]; -8.17% and -9.93% with KB-3-1; -0.632% and -20.3% in the experiment on NIH3T3. Moreover, the Potency result in the experiment with MCC-13 and in the experiment on MCC-26 was “inactive” throughout.

Values taken from PubChem BioAssay (NCATS).
